Laboratory results taken from PubChem BioAssay (NCATS).
Values joined by “and” are separate entries in the source; they are usually repeats but may differ in a detail not shown here. Equal entries are not always repeated. Inconclusive results are not listed. Active and inactive are the calls of the source. Unless noted, calls come from the whole dose curve; as a rule, active = well fitted curve in the direction sought with a large enough effect; inconclusive = small, poorly fitted or top-dose-only effect, or another doubt; inactive = no such curve, though single readings can be large; an effect the other way counts as inactive or inconclusive.

What was measured:
[1] = AP1 Signaling Pathway (AID 357; active = well fitted curve in either direction with a large enough effect, not every such curve was filed as active; note: % is set by controls: 0 for no effect and ±100 for the full control effect); conditions: ME-180 AP-1-bla reporter, EGF-induced, beta-lactamase ratio, 5 h; at 38 µM (top of the series)
How it was run: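 Beta-lactamase reporter under AP-1 response element, ME-180 background. Stimulus: EC50 EGF. Compound exposure 5 h, 37 °C. Detection: CCF4, 2.5 h RT, 460/530 nm. Values: AC50 from titration.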

[2] = target: Cytochrome P450 1A2 (Homo sapiens) (UniProt P05177); test: p450-cyp1a2 (AID 410; calls by dose curve; note: potency is the fitted concentration of half-maximal effect)
Cytochrome P450 1A2 (Homo sapiens), sequence (P05177 whole entry, looked up): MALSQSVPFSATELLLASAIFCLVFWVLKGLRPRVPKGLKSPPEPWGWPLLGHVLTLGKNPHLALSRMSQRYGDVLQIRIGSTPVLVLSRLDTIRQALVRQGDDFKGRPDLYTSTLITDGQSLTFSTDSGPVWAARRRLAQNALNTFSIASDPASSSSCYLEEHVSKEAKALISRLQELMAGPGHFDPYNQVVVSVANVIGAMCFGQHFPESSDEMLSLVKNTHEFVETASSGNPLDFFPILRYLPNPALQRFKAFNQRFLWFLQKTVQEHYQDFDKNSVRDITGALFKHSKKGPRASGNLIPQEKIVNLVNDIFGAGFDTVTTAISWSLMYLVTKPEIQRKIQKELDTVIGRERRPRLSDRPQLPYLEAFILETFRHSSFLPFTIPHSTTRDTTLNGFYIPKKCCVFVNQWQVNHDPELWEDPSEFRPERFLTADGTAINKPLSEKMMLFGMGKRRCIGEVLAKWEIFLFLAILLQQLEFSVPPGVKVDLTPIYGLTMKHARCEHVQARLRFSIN
How it was run: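 Luminescent readout of luciferin formed from Luciferin-ME by human CYP1A2; data normalized against complete inhibition by 57 uM furafylline. Enzyme 20nM, substrate 100uM at Km, 100mM KPO4 buffer, 60 min reaction at room temperature.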

[3] = NFAT Signaling Pathway (AID 444; active = well fitted curve in either direction with a large enough effect, not every such curve was filed as active;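 note: carbachol stimulus at about its EC50 of 1 µM final; % is set by controls: 0 for no effect and ±100 for the full control effect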); conditions: Jurkat NFAT-bla M1, carbachol, beta-lactamase ratio, 5 h; at 38 µM (top of the series)
How it was run: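 Read-out: CCF4 FRET ratio (460 nm/530 nm) after 1 h RT dye loading, used for %activity and AC50 from titration series. Cells: Jurkat NFAT-β-lactamase/M1 line, treated with compound plus 1 uM carbachol for 5 h, 37 °C.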

[4] = target: Glucocorticoid receptor (Homo sapiens) (UniProt P04150); test: GR-GFP Redistribution (AID 450;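 active = compounds whose dose series gives a full or clear partial fitted curve of increased nuclear translocation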; note: potency is the fitted concentration of half-maximal effect); conditions: U2OS GR-GFP nuclear translocation, laser cytometry, 2 h
Glucocorticoid receptor (Homo sapiens), sequence (P04150 whole entry, looked up, the tested form may be a part): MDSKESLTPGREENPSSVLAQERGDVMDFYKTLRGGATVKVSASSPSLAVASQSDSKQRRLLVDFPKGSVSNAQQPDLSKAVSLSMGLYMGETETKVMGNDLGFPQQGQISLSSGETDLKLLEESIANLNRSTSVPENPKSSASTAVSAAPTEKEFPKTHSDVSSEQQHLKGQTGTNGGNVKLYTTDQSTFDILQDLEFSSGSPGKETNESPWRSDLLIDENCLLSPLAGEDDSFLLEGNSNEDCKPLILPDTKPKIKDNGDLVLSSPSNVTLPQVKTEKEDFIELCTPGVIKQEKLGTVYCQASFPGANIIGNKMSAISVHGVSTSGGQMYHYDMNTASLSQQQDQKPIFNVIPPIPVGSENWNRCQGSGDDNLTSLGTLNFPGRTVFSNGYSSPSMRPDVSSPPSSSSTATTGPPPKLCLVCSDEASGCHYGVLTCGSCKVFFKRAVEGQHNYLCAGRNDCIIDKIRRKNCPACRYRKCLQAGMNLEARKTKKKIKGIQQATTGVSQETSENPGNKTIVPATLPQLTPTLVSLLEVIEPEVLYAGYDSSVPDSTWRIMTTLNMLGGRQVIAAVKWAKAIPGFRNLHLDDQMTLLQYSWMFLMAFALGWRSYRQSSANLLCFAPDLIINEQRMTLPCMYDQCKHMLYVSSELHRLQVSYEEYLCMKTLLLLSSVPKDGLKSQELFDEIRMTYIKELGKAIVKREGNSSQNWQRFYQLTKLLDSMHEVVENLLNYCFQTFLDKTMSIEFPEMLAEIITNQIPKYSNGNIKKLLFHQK

[5] = target: Glucocorticoid receptor (Homo sapiens) (UniProt P04150); test: GR-EFC Redistribution (AID 451; calls by dose curve; note: potency is the fitted concentration of half-maximal effect); conditions: CHO-K1 GR-EFC translocation, beta-gal luminescence, 2 h
How it was run: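 Translocation of GR-ED fusion to nuclear EA restores b-gal, read by luminescence after 1 h room-temperature detection. Engineered CHO-K1 biosensor cells, 1,000/well, exposed 2 h at 37 C to titrations up to 46 uM final.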

[6] = target: Mitogen-activated protein kinase 10 (Mus musculus) (UniProt Q61831); test: JNK3 AlphaScreen Assay (AID 530; active = well fitted curve in either direction with a large enough effect, not every such curve was filed as active;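 note: kinase came from lysate of stimulated human HepG2 cells; signal reports phosphorylation of biotinylated GST-cJun 1-79 at Ser73 with 10 µM ATP; % is set by controls: 0 for no effect and ±100 for the full control effect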)
How it was run: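 Compound titrations were preincubated 15 minutes at room temperature with substrate, antibody and pre-activated JNK3-containing HepG2 lysate. Reactions were started with 10 uM ATP and stopped with EDTA-containing bead buffer for AlphaScreen detection.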

[7] = target: 3',5'-cyclic-AMP phosphodiesterase 4B (Homo sapiens) (UniProt Q07343); test: qHTS Assay for Inhibitors of PDE-IV (AID 607; active = well fitted activation curve with a large enough effect in the main read-out, with a control signal flat, not every such curve was filed as active; note: % of control where 0% means no effect)
3',5'-cyclic-AMP phosphodiesterase 4B (Homo sapiens), sequence (Q07343 whole entry, looked up): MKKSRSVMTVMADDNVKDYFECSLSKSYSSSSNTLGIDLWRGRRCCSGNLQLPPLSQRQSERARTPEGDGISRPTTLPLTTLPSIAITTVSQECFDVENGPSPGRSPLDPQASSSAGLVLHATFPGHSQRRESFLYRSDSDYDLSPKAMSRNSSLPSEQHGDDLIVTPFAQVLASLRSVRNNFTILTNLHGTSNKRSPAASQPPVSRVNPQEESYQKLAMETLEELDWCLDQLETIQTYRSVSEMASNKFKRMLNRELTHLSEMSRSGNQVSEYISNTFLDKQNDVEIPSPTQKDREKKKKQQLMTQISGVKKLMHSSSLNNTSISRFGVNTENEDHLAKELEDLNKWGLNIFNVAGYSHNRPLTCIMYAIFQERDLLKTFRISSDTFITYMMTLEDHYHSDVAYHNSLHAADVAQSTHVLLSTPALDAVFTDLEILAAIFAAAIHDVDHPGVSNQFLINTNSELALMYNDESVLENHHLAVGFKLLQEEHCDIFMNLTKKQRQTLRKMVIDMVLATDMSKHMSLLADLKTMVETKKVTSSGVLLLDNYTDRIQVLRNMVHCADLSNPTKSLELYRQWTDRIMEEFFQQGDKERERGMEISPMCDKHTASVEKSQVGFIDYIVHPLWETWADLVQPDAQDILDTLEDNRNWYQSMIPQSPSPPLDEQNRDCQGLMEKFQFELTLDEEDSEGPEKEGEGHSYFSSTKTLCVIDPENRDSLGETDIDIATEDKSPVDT
How it was run: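 The readout is membrane depolarisation from a cAMP-sensing CNG channel, detected with a potential dye at ex 535/em 590. Cells were HEK293-derived (endogenous PDE-IV) at 1000 cells/well, titrated up to 22.9 uM final.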

[8] = target: Guanine nucleotide-binding protein G(i) subunit alpha-1 (Homo sapiens) (UniProt P63096); test: qHTS Assay for Inhibitors of RGS12 GoLoco Motif Activity (Green Fluorophore) (AID 879);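 note: 0% = labeled peptide with Gαi1 and full inhibition = labeled peptide alone without protein; negative values mean loss of peptide binding seen as reduced polarization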
Guanine nucleotide-binding protein G(i) subunit alpha-1 (Homo sapiens), sequence (P63096 whole entry, looked up): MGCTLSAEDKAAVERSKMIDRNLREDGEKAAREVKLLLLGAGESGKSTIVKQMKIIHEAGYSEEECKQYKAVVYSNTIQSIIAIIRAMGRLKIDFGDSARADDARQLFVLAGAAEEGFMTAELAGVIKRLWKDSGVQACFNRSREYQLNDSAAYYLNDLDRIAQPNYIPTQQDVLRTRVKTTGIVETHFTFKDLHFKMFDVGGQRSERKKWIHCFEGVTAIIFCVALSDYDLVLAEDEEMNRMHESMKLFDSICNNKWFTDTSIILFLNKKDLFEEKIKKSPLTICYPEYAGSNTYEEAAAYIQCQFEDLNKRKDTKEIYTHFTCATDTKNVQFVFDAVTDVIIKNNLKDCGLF
How it was run: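 Fluorescence polarization assay: 50 nM Gαi1 with 10 nM FITC-labeled RGS12 GoLoco peptide in 10 mM Tris pH 7.5, 150 mM NaCl, 0.1 mM GDP, 0.05% NP40, 10 min at room temperature with compound.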

[9] = target: Cytochrome P450 2C9 (Homo sapiens) (UniProt P11712); test: qHTS Assay for Inhibitors and Substrates of Cytochrome P450 2C9 (AID 883); note: potency is the fitted concentration of half-maximal effect; nearly all actives have a fitted effect of over 60% in size
Cytochrome P450 2C9 (Homo sapiens), sequence (P11712 whole entry, looked up): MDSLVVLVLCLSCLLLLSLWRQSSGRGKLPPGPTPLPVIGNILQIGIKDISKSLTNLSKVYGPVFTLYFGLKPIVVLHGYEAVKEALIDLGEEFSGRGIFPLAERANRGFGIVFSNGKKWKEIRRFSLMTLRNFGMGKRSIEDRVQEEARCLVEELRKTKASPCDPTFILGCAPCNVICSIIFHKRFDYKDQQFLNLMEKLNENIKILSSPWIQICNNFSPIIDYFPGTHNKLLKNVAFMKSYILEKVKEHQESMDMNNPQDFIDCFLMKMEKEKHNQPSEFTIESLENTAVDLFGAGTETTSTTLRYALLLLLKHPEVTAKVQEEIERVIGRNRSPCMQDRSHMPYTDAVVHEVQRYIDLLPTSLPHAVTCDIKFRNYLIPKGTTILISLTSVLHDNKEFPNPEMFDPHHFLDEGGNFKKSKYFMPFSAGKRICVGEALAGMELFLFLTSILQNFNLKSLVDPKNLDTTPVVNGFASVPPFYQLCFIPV
How it was run: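 Inhibition of CYP2C9 is scored as loss of luminescence, with 57uM sulphaphenazole defining 100% inhibition. Substrate Luciferin-H is used at 100uM, equal to its KM; enzyme at 10nM in 25mM KPO4, 60 min at 37C with NADPH regeneration.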

[10] = target: Cytochrome P450 3A4 (Homo sapiens) (UniProt P08684); test: qHTS Assay for Inhibitors and Substrates of Cytochrome P450 3A4 (AID 884); note: potency is the fitted concentration of half-maximal effect; nearly all actives have a fitted effect of over 50% in size
Cytochrome P450 3A4 (Homo sapiens), sequence (P08684 whole entry, looked up): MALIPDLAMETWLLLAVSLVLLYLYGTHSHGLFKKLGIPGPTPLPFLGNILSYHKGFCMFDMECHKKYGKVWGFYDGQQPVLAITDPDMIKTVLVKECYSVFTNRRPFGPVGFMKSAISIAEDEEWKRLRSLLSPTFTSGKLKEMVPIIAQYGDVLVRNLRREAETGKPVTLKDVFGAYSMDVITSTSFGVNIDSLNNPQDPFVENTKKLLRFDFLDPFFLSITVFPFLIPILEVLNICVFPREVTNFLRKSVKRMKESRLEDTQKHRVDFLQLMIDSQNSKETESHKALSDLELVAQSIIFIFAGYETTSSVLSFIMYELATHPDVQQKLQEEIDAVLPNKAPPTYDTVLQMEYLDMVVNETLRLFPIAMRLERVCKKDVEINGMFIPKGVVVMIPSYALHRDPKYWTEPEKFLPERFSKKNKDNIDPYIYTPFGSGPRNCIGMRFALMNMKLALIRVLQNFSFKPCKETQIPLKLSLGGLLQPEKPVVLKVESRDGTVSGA
How it was run: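 20 nM human CYP3A4 with 25 uM Luciferin-PPXE (at KM) in 200 mM KPO4, preincubated 10 min with compound; NADPH regeneration started a 60 min RT reaction. Luciferin detected by luminescence, normalized to 57 uM ketoconazole as full inhibition.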

[11] = target: Cytochrome P450 3A4 (Homo sapiens) (UniProt P08684); test: qHTS Assay for Activators of Cytochrome P450 3A4 (AID 885); note: nearly all actives have a fitted effect of over 65% in size
How it was run: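 Steps: enzyme/substrate mix dispensed; compound added, 10 min RT; NADPH regeneration solution added, 60 min RT; luciferin detection buffer stops reaction; 20 min later luminescence measured.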

[12] = target: Cytochrome P450 2C19 (Homo sapiens) (UniProt P33261); test: qHTS Assay for Inhibitors and Substrates of Cytochrome P450 2C19 (AID 899); note: potency is the fitted concentration of half-maximal effect; nearly all actives have a fitted effect of over 60% in size
Cytochrome P450 2C19 (Homo sapiens), sequence (P33261 whole entry, looked up): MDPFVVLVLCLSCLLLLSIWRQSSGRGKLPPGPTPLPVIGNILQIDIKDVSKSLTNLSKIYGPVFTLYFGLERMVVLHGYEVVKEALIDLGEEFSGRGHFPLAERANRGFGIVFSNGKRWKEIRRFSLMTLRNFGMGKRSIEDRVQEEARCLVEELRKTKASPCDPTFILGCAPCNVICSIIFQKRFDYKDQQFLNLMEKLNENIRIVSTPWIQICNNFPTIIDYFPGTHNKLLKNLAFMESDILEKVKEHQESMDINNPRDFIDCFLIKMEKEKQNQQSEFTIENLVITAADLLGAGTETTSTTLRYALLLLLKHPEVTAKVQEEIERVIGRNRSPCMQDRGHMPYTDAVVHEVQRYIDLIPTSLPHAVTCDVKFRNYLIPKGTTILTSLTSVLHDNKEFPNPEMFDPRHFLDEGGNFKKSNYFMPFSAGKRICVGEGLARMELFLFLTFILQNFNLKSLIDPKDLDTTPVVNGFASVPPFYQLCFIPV
How it was run: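 5nM enzyme + 10uM Luciferin-H EGE (=KM), 50mM KPO4; cpd pin-transferred, 10 min 37C; NADPH regen, 60 min 37C; stopped w/ luciferin detection reagent, 20 min; luminescence. Normalized to 57uM ketoconazole (AC100).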

[13] = Confirmation and Secondary Assay for Modulators of Hemoglobin Beta Chain Splicing at IVS2 654 locus (AID 910);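 note: HeLa cells stably carrying EGFP split by mutant beta-globin IVS2-654 intron; per-well total GFP intensity by laser scanning cytometry after 2-day treatment; % of control where 0% means no effect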
How it was run: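 Readout: per-well total peak green fluorescence (488 nm ex, 500–520 nm em) from objects 5–250 µm, reflecting correct splicing of an EGFP-654 reporter. Compounds were applied for 2 days at 37 °C to overnight-plated HeLa EGFP-654 cells; controls were DMSO and 500 nM IVS2-654 PNA.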

[14] = qHTS Assay for Identification of Small Molecule Agonists for Hypoxia Response Element Signaling Pathway (AID 914; active = well fitted activation curve with a large enough effect in the signal ratio, with a control signal flat, not every such curve was filed as active; the % refers to the signal ratio; note: % of control where 0% means no effect); conditions: ME-180 HRE-bla reporter, beta-lactamase ratio, CoCl2, 17 h; active compounds read high
How it was run: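 ME-180 cells carrying an HRE-driven beta-lactamase reporter were treated with compounds in a titration series plus an EC50 level of CoCl2 for 17 h at 37 degrees Celsius; CCF4 readout as the 460nm/530nm ratio gave AC50 values.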

[15] = Confirmation and Secondary Assay for Modulators of Hemoglobin Beta Chain Splicing at IVS2 705 locus (AID 930);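 note: HeLa cells stably expressing the EGFP-705 splicing reporter; % of control where 0% means no effect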
How it was run: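 HeLa cells stably carrying EGFP interrupted by mutant beta-globin IVS2-705 intron (CMV-driven) were seeded at 500 cells/well, treated next day with compound for 2 days at 37C; corrected splicing restores EGFP, read as total peak GFP intensity per well.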

[16] = target: Pyruvate kinase (Leishmania mexicana) (UniProt Q27686); test: qHTS Validation Assay for Inhibitors of Leishmania Mexicana Pyruvate Kinase (AID 945);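 note: 0% = DMSO only neutral control wells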
Pyruvate kinase (Leishmania mexicana), sequence (Q27686 2-499 E452W): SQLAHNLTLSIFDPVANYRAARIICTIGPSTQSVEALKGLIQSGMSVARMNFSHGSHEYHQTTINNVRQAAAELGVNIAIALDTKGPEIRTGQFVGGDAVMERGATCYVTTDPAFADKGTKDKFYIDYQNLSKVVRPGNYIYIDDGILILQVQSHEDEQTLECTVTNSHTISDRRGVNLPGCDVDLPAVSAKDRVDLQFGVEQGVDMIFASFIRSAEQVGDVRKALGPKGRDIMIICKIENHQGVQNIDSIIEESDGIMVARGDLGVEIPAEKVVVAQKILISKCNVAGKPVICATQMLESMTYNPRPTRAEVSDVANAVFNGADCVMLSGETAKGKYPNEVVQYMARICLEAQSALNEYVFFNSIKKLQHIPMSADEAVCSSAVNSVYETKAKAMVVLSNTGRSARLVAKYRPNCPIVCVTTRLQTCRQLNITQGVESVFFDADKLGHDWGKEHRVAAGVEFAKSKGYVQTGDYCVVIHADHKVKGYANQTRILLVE
How it was run: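 LmPYK E451W 0.2 nM; 0.5 mM PEP, 0.1 mM ADP, 7 mM MgCl2, 50 mM KCl, imidazole pH 7.2, 0.01% Tween 20, 0.05% BSA; 1 h RT; PKLight luminescence; DMSO-normalized.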

[17] = target: Alpha-galactosidase A (Homo sapiens) (UniProt P06280); test: Counterscreen for Glucocerebrosidase Inhibitors: qHTS Assay for Human alpha-Galactosidase at pH 4.5 (AID 992); note: 0% is about no effect
Alpha-galactosidase A (Homo sapiens), sequence (P06280 whole entry, looked up): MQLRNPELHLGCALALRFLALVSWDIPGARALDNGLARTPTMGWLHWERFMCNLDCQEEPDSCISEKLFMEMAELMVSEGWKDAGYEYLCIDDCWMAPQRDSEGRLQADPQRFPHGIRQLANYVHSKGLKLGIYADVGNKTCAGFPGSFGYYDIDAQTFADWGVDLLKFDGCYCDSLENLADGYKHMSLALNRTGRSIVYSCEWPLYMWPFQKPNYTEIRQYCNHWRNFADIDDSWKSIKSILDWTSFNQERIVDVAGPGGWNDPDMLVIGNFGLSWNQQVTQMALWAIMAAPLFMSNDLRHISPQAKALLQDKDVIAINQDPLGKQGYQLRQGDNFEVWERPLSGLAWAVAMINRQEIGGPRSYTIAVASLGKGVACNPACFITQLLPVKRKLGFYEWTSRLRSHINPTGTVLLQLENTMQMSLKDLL
How it was run: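 Concentration-response curves (0.7 nM to 77 uM final) were modeled with the Hill equation to give AC50. Reactions: 2 nM enzyme, 80 uM fluorogenic alpha-galactoside, pH 4.5 citric acid buffer, 20 min, room temperature.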

[18] = target: alpha-glucosidase (Oryza sativa, rice) (UniProt Q653V4); test: Counterscreen for Glucocerebrosidase Inhibitors: qHTS Assay for Rice alpha-Glucosidase at pH 5.0 (AID 997);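 note: 0% = full activity with enzyme and -100% = basal without enzyme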
How it was run: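 Rice alpha-glucosidase (4 nM final) with 400 uM 4-methylumbelliferyl-alpha-D-glucopyranoside in citrate buffer pH 5.0, 20 min at room temperature, stopped at pH 10; fluorescence 365/440 nm, compounds 0.7 nM–77 uM, AC50 from Hill fits.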

[19] = Validation of Assay for Modulators of Lamin A Splicing (AID 1459; active = well fitted curve in the direction sought with a large enough effect in the signal ratio; the % refers to the signal ratio;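 note: cells exposed to compound for two days before reading; 0% is about no effect; ratio rise marks activators and ratio drop marks inhibitors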)
How it was run: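 Splicing correction read as GFP (500-530 nm) over DsRed2 (575-640 nm) object intensity after 48 h compound exposure of reporter HeLa S3 clones (600 cells/well, 2% FBS medium); ancitabine and cycloheximide titrations, 0.5% DMSO as vehicle.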

[20] = qHTS Assay for Lipid Storage Modulators (AID 1519; calls by dose curve; note: % is set by controls: 0 for no effect and ±100 for the full control effect); conditions: Drosophila S3 cells, BODIPY lipid droplet/cell ratio, laser cytometry; at 57.5 µM (top of the series); cells loaded with oleic acid
How it was run: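 Cells seeded at 5,000 per well were treated with compounds over a concentration series and loaded with oleic acid (400 uM, as added). Lipid droplet fluorescence (488 nm excitation, 500-530 nm channel) was read by laser-scanning cytometry and normalized to 20 uM Triacsin C.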

NCCCCCCNS(=O)(=O)c1cccc2c(Cl)cccc12
inactive: activity change, negative = inhibition [1] 7.92% | activity change, negative = inhibition [3] -4.09% | Potency [4] > 46 µM | Potency [5] > 46 µM | Potency [6] | Potency [7] | outcome [8] | Potency [11] | outcome [13] | activation [14] -27.9% | outcome [15] | Potency [16] | outcome [17] | outcome [18] | outcome [19] | activity change, negative = inhibition [20] 3.12%
active: Potency [2] 7.94 µM and 1.26 µM | Potency [9] 3.16 µM | Potency [10] 3.98 µM and 2.51 µM | Potency [12] 0.199 µM
